Source: the supplement of paper PMC10849652
About 8,800 targets were measured; listed, in parts, are those with a hit and a random draw of the rest. About 0.5% of all pairs of compound and target were hits.

Assays:
Assay in all cases: log2 fold change, soluble protein after heating vs DMSO (PISA); higher = thermal stabilisation; K562 lysate, 10 uM; active = over 0.2 and 3.5 SD of the protein, either way, in both replicates (recomputed)
[1] = compound: CS(=O)(=O)N1CCN(Cc2cc3nc(-c4cccc5[nH]ncc45)nc(N4CCOCC4)c3s2)CC1 [pictilisib]
Summary of the method: (§1)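 Following dounce homogenisation of K562 pellets in PBS pH 7.4 with 1 mM MgCl2, crude extract at 1 mg/mL protein was incubated for 30 min with 10 μM compound. Aliquots were then heated for 3 min over 48°C-58°C and pooled, NP-40 was added to 0.5% at 4°C, and soluble protein was recovered as the supernatant at 21,000xg for 90 min. Channel-sum-equalised TMTpro 16plex LC-MS/MS quantified this protein. Each value, from duplicates, is a log-two fold change in thermal stability relative to solvent controls.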

[2] = compound: C[C@@H](Oc1cc(-c2cnn(C3CCNCC3)c2)cnc1N)c1c(Cl)ccc(F)c1Cl [crizotinib]
Summary of the method: as §1

[3] = compound: C[C@H](C1=CC=C(C=C1)C(=O)NC2=C3C=CNC3=NC=C2)N
Summary of the method: as §1

[4] = compound: Cc1cc(Nc2cc(CN3CCOCC3)c3nc(C)c(Cc4ccc(Cl)cc4F)n3n2)n[nH]1 [gandotinib]
Summary of the method: as §1

[5] = compound: Cc1ccc(-n2nc(C(C)(C)C)cc2NC(=O)Nc2ccc(OCCN3CCOCC3)c3ccccc23)cc1 [doramapimod]
Summary of the method: as §1

[6] = compound: Cc1ccc(NC(=O)c2ccc(CN3CC[C@H](N(C)C)C3)c(C(F)(F)F)c2)cc1Nc1nccc(-c2cncnc2)n1 [bafetinib]
Summary of the method: as §1

[7] = compound: Cc1cccc(CC(=O)N2CCc3c2ccc(-c2cn(C)c4ncnc(N)c24)c3F)n1
Summary of the method: as §1

[8] = compound: Cc1cn(-c2cc(NC(=O)c3ccc(C)c(Nc4nccc(-c5cccnc5)n4)c3)cc(C(F)(F)F)c2)cn1 [nilotinib]
Summary of the method: as §1

[9] = compound: Cc1nc(Nc2n[nH]c3c2CN(C(=O)N[C@H](CN(C)C)c2ccccc2)C3(C)C)c2sccc2n1
Summary of the method: as §1

[10] = compound: Cc1ncc(-c2ccnc(Nc3ccc(S(C)(=O)=O)cc3)n2)n1C(C)C
Summary of the method: as §1

[11] = compound: Cn1cc(CNCC2CCN(c3ncc(C(=O)NO)cn3)CC2)c2ccccc21 [quisinostat]
Summary of the method: as §1

[12] = compound: Cn1cncc1[C@@](N)(c1ccc(Cl)cc1)c1ccc2c(c1)c(-c1cccc(Cl)c1)cc(=O)n2C [tipifarnib]
Summary of the method: as §1

[13] = compound: NC(=O)Nc1cc(-c2cccc(F)c2)sc1C(=O)N[C@H]1CCCNC1
Summary of the method: as §1

[14] = compound: NC1(c2ccc(-c3nc4ccn5c(=O)[nH]nc5c4cc3-c3ccccc3)cc2)CCC1
Summary of the method: as §1

[15] = compound: C[C@H](Nc1ncnc2nc[nH]c12)c1cc2cccc(Cl)c2c(=O)n1-c1ccccc1 [duvelisib]
Summary of the method: as §1

[16] = compound: Cc1nc(Nc2ncc(C(=O)Nc3c(C)cccc3Cl)s2)cc(N2CCN(CCO)CC2)n1 [dasatinib]
Summary of the method: as §1

[17] = compound: Cn1cc(-c2ccc3c(c2)CCN3C(=O)Cc2cccc(C(F)(F)F)c2)c2c(N)ncnc21
Summary of the method: as §1

[18] = compound: Cc1cc(Nc2cc(N3CCN(C)CC3)nc(Sc3ccc(NC(=O)C4CC4)cc3)n2)n[nH]1 [tozasertib]
Summary of the method: as §1

[19] = compound: CS(=O)(=O)CCNCc1ccc(-c2ccc3ncnc(Nc4ccc(OCc5cccc(F)c5)c(Cl)c4)c3c2)o1 [lapatinib]
Summary of the method: as §1

[20] = compound: NC(=O)c1cnc(N[C@@H]2CCCC[C@@H]2N)nc1Nc1cccc(-n2nccn2)c1
Summary of the method: as §1

Measured: log2 fold change

RNF24 isoform 2 (UniProt Q9Y225)
UniProt Q9Y225, sequence (Q9Y225 whole entry, looked up): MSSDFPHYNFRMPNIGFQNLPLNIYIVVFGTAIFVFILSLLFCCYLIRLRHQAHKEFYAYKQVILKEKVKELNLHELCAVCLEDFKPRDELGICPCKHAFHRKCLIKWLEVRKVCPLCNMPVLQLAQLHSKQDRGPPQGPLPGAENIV
inactive: [1] -0.089 | [2] -0.074 | [3] -0.173 | [4] 0.117 | [5] -0.093 | [6] -0.477 | [7] 0.028 | [8] 0.105 | [9] -0.028 | [10] 0.123 | [11] -0.139 | [12] 0.034 | [13] -0.075 | [14] 0.051

SEC16A isoform 3 (UniProt O15027)
UniProt O15027, sequence (O15027 whole entry, looked up): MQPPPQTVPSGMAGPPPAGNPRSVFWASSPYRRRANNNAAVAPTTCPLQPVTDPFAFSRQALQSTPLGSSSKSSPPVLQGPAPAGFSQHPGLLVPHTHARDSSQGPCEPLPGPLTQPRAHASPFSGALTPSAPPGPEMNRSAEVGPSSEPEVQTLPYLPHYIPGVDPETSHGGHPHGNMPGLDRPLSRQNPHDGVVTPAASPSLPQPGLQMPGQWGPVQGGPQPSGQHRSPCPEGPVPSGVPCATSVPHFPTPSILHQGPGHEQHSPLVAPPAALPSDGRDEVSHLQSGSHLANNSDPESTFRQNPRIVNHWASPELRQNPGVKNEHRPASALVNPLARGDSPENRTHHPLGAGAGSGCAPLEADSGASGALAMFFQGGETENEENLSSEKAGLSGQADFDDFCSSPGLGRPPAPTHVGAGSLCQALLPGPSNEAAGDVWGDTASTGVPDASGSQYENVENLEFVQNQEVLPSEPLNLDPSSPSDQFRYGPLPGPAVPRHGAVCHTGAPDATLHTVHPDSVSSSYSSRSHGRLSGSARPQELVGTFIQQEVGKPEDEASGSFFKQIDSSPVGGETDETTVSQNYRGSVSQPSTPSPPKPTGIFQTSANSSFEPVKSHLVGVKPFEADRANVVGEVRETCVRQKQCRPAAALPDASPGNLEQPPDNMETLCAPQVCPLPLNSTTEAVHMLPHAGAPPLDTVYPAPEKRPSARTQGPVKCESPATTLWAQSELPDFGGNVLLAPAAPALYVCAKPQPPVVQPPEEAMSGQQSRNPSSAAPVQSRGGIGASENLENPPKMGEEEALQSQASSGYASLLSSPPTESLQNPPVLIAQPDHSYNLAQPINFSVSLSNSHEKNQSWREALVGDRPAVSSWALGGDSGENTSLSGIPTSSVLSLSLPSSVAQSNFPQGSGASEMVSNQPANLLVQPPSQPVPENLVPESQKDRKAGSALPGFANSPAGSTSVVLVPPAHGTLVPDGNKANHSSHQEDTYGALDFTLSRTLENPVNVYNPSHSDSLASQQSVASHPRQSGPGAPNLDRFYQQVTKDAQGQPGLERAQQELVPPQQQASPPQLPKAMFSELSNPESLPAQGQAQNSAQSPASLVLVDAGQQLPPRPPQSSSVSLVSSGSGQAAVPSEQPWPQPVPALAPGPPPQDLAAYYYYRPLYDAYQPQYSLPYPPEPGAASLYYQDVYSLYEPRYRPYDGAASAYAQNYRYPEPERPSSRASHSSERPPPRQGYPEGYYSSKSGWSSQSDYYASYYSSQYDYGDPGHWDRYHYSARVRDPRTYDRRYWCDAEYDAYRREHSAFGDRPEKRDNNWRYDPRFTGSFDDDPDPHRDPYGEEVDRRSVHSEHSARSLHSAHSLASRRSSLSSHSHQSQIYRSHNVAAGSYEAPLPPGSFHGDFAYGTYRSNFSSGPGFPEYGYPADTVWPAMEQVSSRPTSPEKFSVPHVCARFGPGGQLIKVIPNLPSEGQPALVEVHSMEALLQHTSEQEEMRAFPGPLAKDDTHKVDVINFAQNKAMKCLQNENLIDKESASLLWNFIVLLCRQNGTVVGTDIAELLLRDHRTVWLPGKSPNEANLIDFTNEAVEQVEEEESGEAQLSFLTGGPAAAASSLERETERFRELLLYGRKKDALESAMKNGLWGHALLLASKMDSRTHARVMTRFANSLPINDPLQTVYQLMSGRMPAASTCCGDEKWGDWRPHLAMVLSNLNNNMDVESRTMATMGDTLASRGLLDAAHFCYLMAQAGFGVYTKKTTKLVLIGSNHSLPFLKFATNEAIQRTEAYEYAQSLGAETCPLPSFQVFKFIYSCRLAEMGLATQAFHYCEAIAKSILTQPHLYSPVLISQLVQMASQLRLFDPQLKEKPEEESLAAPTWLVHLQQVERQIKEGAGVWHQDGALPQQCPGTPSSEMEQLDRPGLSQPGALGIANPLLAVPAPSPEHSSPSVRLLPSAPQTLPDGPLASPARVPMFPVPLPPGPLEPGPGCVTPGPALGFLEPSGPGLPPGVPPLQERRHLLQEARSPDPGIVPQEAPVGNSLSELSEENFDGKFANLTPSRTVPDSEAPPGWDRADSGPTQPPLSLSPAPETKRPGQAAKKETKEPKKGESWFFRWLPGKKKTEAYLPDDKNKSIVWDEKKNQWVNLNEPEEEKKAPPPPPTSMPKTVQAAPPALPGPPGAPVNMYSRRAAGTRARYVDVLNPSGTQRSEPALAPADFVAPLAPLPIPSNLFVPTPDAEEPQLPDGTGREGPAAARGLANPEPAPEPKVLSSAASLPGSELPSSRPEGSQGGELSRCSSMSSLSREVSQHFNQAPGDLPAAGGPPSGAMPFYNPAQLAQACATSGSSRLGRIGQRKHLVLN
inactive: [15] 0.024 | [16] -0.026 | [17] -0.039

RMI2 (UniProt Q96E14)
UniProt Q96E14, sequence (Q96E14 whole entry, looked up): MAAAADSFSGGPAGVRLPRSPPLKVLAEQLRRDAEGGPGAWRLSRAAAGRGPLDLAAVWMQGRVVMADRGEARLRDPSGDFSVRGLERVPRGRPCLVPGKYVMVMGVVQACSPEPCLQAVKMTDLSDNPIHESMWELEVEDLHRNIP
inactive: [2] 0.005 | [15] 0.013 | [18] -0.068 | [5] -0.012 | [16] -0.049 | [17] -0.044 | [11] -0.051 | [13] 0.021 | [14] 0.082

RAD17 (UniProt O75943)
UniProt O75943, sequence (O75943 whole entry, looked up): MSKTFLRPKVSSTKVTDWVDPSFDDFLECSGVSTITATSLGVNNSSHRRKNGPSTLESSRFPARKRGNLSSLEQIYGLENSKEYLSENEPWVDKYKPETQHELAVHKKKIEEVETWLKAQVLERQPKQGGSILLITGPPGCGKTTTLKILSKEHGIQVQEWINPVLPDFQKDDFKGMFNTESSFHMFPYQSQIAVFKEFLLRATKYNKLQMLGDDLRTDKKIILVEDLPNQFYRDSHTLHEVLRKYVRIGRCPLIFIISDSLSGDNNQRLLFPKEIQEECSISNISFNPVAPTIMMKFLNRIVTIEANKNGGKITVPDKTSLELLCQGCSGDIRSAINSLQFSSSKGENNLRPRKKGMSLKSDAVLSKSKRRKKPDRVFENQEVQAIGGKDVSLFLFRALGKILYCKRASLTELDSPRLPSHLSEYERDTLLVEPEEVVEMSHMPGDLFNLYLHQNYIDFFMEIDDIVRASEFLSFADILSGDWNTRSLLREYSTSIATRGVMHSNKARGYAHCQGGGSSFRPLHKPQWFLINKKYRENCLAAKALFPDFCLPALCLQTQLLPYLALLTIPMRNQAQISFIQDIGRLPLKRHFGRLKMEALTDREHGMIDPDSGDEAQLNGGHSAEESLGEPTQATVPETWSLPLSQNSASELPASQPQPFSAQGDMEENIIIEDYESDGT
inactive: [1] -0.019 | [2] -0.01 | [3] 0.021 | [15] -0.027 | [4] -0.194 | [18] 0.005 | [5] -0.015 | [6] 0 | [7] -0.055 | [8] -0.027 | [9] 0.073 | [16] -0.064 | [10] -0.023 | [17] 0 | [11] -0.032 | [12] -0.085 | [13] 0.038

QSER1, A0A3B3IRW6
inactive: [19] -0.04 | [2] -0.072 | [15] 0.005 | [18] -0.033 | [5] 0 | [8] -0.028 | [9] 0.056 | [16] 0.018 | [10] 0.042 | [17] 0.052 | [11] -0.117 | [12] -0.048 | [13] 0.064 | [20] -0.027 | [14] -0.048
